From PubChem BioAssay
The list is not random: actives were taken first. Their share in the collection is about 2.2%.
HMGR II inh: inhibitors of E. faecalis class II HMGR, primary screen, biochemical, Enterococcus faecalis; purified E. faecalis HMGR, NADPH absorbance 340 nm kinetic; inhibition, % at 10 µM; hit rate 0.41% among 190,000;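 active = inhibition above a set limit, the median over all tested compounds plus 3 SD, cut at about 9.5% in these data; inconclusive = no clear call, values can overlap the other calls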;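 note: enzyme runs in reverse so mevalonate oxidation gives rising NADPH absorbance; 0% = complete reaction with DMSO and 100% = background rate lacking mevalonate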
p47phox inh: p47phox/p22phox peptide binding inhibitors, primary screen, biochemical, uHTS, NADPH oxidase regulatory subunit; hit rate 0.53% among 220,000; AID 1274, 2008; inhibition, % at 24.7 µM; fluorescence polarization, 2 h;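 active = inhibition above about 30%, limit read from the data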;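 note: 0% = p47phox with labelled peptide and 100% = labelled peptide alone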
Target sequence (P14598 whole entry, looked up): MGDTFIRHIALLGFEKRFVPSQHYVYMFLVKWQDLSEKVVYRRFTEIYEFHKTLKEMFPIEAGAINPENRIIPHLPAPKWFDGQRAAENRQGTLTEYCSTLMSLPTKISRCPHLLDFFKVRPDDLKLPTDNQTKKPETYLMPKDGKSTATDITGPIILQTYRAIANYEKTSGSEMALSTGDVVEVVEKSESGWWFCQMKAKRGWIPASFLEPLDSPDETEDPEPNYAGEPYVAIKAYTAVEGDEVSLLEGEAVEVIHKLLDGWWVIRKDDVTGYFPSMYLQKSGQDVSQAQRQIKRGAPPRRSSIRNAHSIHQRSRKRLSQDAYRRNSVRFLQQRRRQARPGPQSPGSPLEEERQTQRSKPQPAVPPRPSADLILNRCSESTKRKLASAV
Arbovirus inh: antivirals against arbovirus infection, primary screen, cell-based, full library, 10K replicate subset. hit rate 0.37% among 200,000. arbovirus infection cell-based antiviral screen. inhibition, % at 10 µM; in the data active = inhibition above about 30%
Ins promoter up: insulin promoter activators in MIN6 cells, imaging, high-content screening, mouse beta cells; AID 1625, 2009; hit rate 0.3% among 190,000; MIN6 insulin promoter-GFP reporter; hits give high values; z-score at 5 µM;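 active = z-score above 3 at 5 µM with at least 500 cells counted in the well; inconclusive = wells under 500 cells, flagged as cytotoxic or low count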
Autophagy HCS: autophagy modulators in MEF cells, primary screen, imaging, high-content, MEF GFP-LC3; MEF GFP-LC3 puncta imaging; test concentration mostly 10 µM; calls only at 10 µM (by protocol); hit rate 0.98% among 190,000;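 active = percentage of spot-positive cells more than 3 SD above its plate mean, without a fluorescence outlier flag or 80% toxicity; inconclusive = no clear call, values can overlap the other calls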;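 note: spot-positive cell cutoff set from DMSO-treated cells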
DTT redox prof: compounds producing H2O2 with reducing agent – biochemical, NIH compound library profiling, artefact control for MLSCN library redox annotation, primary screen | DTT-dependent redox cycling H2O2, phenol red/HRP absorbance; 100% = 100 µM peroxide control, 0% = buffer | activation, % at 10 µM | hit rate 0.03% among 200,000 | AID 878, 2007;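 active = activation of at least 50% relative to the plate's high and low controls in the primary single-dose screen; inactive = activation below 50%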;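 note: compound incubated with DTT at 0.8 mM final as the reducing agent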
Active calls of the source: *.

`CC(C)OC(=O)c1cccc(NC(=O)CSc2nnc(N)s2)c1` gave HMGR II inh -3, p47phox inh 5, Arbovirus inh -3, Ins promoter up -0.04, Autophagy HCS inactive and DTT redox prof 0.
`COc1ccc(-c2csc3nc(C)nc(N4CCN(c5ccc(C(C)=O)cc5)CC4)c23)cc1OC` gave HMGR II inh -4, p47phox inh -21, Arbovirus inh -4, Ins promoter up -2, Autophagy HCS inactive and DTT redox prof -1.
CCNC(=O)N1CCCC(C(=O)c2ccc(OC)c(OC)c2)C1 (centres undefined) was read as HMGR II inh -7, p47phox inh -3, Arbovirus inh -1, Ins promoter up 0.48, Autophagy HCS inactive and DTT redox prof 0.
For COc1ccc(N2C(=O)C3NN=C(C(=O)OCc4ccccc4)C3C2=O)cc1 (centres undefined) the results were HMGR II inh 3, p47phox inh -10, Arbovirus inh 0, Ins promoter up -0.16, Autophagy HCS inactive and DTT redox prof 4.
Screening CCOC(=O)C1=C(C)NC2=C(C(=O)CC(c3cccs3)C2)C1c1cccs1 (centres undefined) returned HMGR II inh -2, p47phox inh -11, Arbovirus inh -18, Ins promoter up -0.31, Autophagy HCS active and DTT redox prof -1.
Screening CCc1cccc2c(SCC(=O)NCC3CCCO3)nc(-c3ccc(F)cc3)nc12 (centres undefined) returned HMGR II inh 1, p47phox inh -19, Arbovirus inh -8, Ins promoter up -0.12, Autophagy HCS active and DTT redox prof -3.
For Cc1cncn1CCc1nc2c3ccccc3nc(SCC(=O)Nc3cccc(Cl)c3)n2n1 the results were HMGR II inh -4, p47phox inh 50*, Arbovirus inh -8, Autophagy HCS inactive and DTT redox prof 0.
O=C(CCN1CCN(c2ccccc2)CC1)Nc1ccc2c(c1)OCO2 was read as HMGR II inh 1, p47phox inh -15, Arbovirus inh -6, Ins promoter up 0.04, Autophagy HCS inactive and DTT redox prof -2.
Screening COCCn1c(N)c(N(Cc2ccccc2)C(=O)c2oc3ccccc3c2C)c(=O)[nH]c1=O returned HMGR II inh 2, p47phox inh -17, Arbovirus inh -3, Autophagy HCS inactive and DTT redox prof 0.
C=CCN1C(=O)C2(NNc3ccccc3O2)c2ccccc21 (centres undefined) was read as HMGR II inh -7, p47phox inh -42, Arbovirus inh -25, Ins promoter up 0.54, Autophagy HCS active and DTT redox prof 0.
Screening COc1cc(OC)cc(C(=O)NC(C(=O)O)C23CC4CC(CC(C4)C2)C3)c1 (centres undefined) returned HMGR II inh 14*, p47phox inh 4, Arbovirus inh 17, Ins promoter up -0.51, Autophagy HCS inactive and DTT redox prof 0.
Screening CCOC(=O)Nc1ccc(S(=O)(=O)NCc2ccccc2)cc1 returned p47phox inh 38*, Arbovirus inh 1, Autophagy HCS inactive and DTT redox prof -1.
For C(=N\Nc1nc(-c2ccccc2)cs1)/c1ccco1 the results were HMGR II inh -11, p47phox inh -22, Arbovirus inh 36*, Ins promoter up 0.14, Autophagy HCS inactive and DTT redox prof 1.
For COc1ccc(Cn2c(C)c(C)c(C#N)c2NC(=O)Nc2cccc(C)c2)cc1 the results were HMGR II inh 3, p47phox inh -21, Arbovirus inh 52*, Ins promoter up -0.7, Autophagy HCS inactive and DTT redox prof -2.
Screening CSCCCNC(=S)Nc1cccc(S(=O)(=O)NC2=NCCC2)c1 returned HMGR II inh -5, p47phox inh -2, Arbovirus inh 6, Ins promoter up 0.08, Autophagy HCS active and DTT redox prof -2.
Screening CCN1CCN(Cc2ccc(NC(=O)c3ccc(C)c(NC(=O)c4ccc5n[nH]nc5c4)c3)cc2C(F)(F)F)CC1 returned p47phox inh -9 and Ins promoter up 0.51.
COC(=O)C(C)n1cnc2c(nnn2-c2ccc(OC)cc2)c1=O (centres undefined) was read as HMGR II inh 14*, p47phox inh -15, Arbovirus inh -2, Ins promoter up -0.34, Autophagy HCS inactive and DTT redox prof 0.
Screening O=C(CSc1ncnc2sc3c(c12)CCCCC3)NCc1ccco1 returned HMGR II inh -4, p47phox inh 0, Arbovirus inh -18, Ins promoter up 0.18, Autophagy HCS active and DTT redox prof 0.
For C=CCNC(=O)C(=O)N/N=C/c1ccco1 the results were HMGR II inh -2, p47phox inh -3, Arbovirus inh 4, Ins promoter up 0.62, Autophagy HCS inactive and DTT redox prof 0.
Cc1nc(=O)c(-c2ccccc2)c(C)n1CC1CCCO1 (centres undefined) was read as HMGR II inh 0, p47phox inh 4, Arbovirus inh 9, Ins promoter up 0.41, Autophagy HCS inactive and DTT redox prof -1.
Screening O=C(O)CCCNc1c(C(=O)Nc2ccc(Cl)cc2)cc([N+](=O)[O-])cc1[N+](=O)[O-] returned HMGR II inh -6, p47phox inh -12, Arbovirus inh 20, Ins promoter up -0.6, Autophagy HCS inactive and DTT redox prof -1.
Screening CSc1ncc(Cl)c(C(=O)Nc2cccc3ccccc23)n1 returned HMGR II inh 2, p47phox inh -7, Arbovirus inh -19, Ins promoter up 0.21, Autophagy HCS inactive and DTT redox prof 0.
For O=S(=O)(NCc1ccc(Cl)cc1)c1cnc[nH]1 the results were HMGR II inh -1, p47phox inh -13, Arbovirus inh 3, Ins promoter up 1, Autophagy HCS active and DTT redox prof 0.
O=c1[nH][nH]c(-c2ccccc2)c1C=Nc1ccc(OC(F)(F)F)cc1 was read as HMGR II inh 0, p47phox inh -8, Arbovirus inh -3, Autophagy HCS inactive and DTT redox prof -2.
Screening COc1ccc(C(=O)NNC(=O)CN2CCC(n3nnc4cc(C(F)(F)F)ccc43)CC2)cc1 returned HMGR II inh 0, p47phox inh 5, Arbovirus inh 1, Ins promoter up 0.85, Autophagy HCS inactive and DTT redox prof 1.
c1ccc(-c2nnc(CN3CCN(C(c4ccccc4)c4ccccc4)CC3)o2)cc1 was read as HMGR II inh 0, p47phox inh 159*, Arbovirus inh 3, Ins promoter up -0.17, Autophagy HCS inactive and DTT redox prof -1.
